Source: PubChem BioAssay (NCATS)
Results filed as inconclusive are left out. Activity calls are given as the source filed them. Calls come from the whole dose curve; as a rule, active = well fitted cell-killing curve with a large enough effect; inconclusive = small, poorly fitted or top-dose-only effect, or effect the other way; inactive = no such curve, though single readings can be large or run the other way.

assay: Viability qHTS for spleen associated tyrosine kinase inhibitor (SYKi) drug resistant MV4-11 cells (AID 1963824); conditions: SYKi-resistant MV4-11 viability, CellTiter-Glo, 72 h; series mostly up to 45 µM; viability, % of control: at the top concentration; note: nearly all actives have a fitted effect of over 35% in size
In short: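 SYK-inhibitor-resistant MV4-11 AML cells were seeded at 500 per well onto compound and cultured 72 hours (37 °C, 5% CO2). CellTiter-Glo was then added, and after 10 min at room temperature, luminescence gave viability.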
Potency is the fitted concentration of half-maximal effect.

SMILES | viability, % of control | Potency
C=C[C@H]1[C@H](O[C@@H]2O[C@H](CO)[C@@H](O)[C@H](O)[C@H]2O)OC=C(C(=O)OC)[C@H]1CC=O | 103% (inactive) | –
C/C=C(\C)C(=O)OC1C2(O)CC3=C4CC(=O)OC(c5ccoc5)C4(C)CCC3C(C)(C2=O)C(C(OC(C)=O)C(=O)OC)C1(C)C (stereo not given) | – | 4.85 µM (active)
CCCSc1nc(N[C@@H]2C[C@H]2c2ccc(F)c(F)c2)c2nnn([C@@H]3C[C@H](OCCO)[C@@H](O)[C@H]3O)c2n1 | – | 23.1 µM (active)
CN1CCC(c2cn(C)c3ccc(OS(=O)(=O)c4c(F)cccc4F)cc23)CC1 | – | 14.6 µM (active)
CC1(C)CC2C(C1)C(C)(O)C13CC1(COC3=O)C2O (stereo not given) | 77.5% (inactive) | –
C=C1C(O)C(O)C2(CC3C(C)=CCC4C(C)(CO)CCCC34C)OC2C1O (stereo not given) | 83.4% (inactive) | –
CCCCCCCCCCC(O)C1C=CC2C(=O)N(c3ccccc3)C(=O)C2N1Nc1ccc([N+](=O)[O-])cc1 (stereo not given) | – | 11.6 µM (active)
C[C@@H]1O[C@@H](O[C@H]2[C@@H](OC(=O)[C@]34CCC(C)(C)CC3C3=CCC5[C@@]6(C)C[C@H](O)[C@H](O[C@@H]7O[C@H](CO)[C@@H](O)[C@H](O)[C@H]7O[C@@H]7OC[C@@H](O)[C@H](O)[C@H]7O)[C@@](C)(C(=O)O)C6CC[C@@]5(C)[C@]3(C)CC4)OC[C@H](O)[C@@H]2O)[C@H](O)[C@H](O)[C@H]1O[C@@H]1OC[C@@H](O)[C@H](O)[C@H]1O (stereo not given in full) | – | 1.38 µM (active)
O=C(Nc1ccn(Cc2ccc(O)cc2C(F)(F)F)n1)c1c(F)cccc1F | – | 13 µM (active)
C=C1C(=C/C=C2\CCC[C@]3(C)[C@@H]([C@H](C)/C=C/[C@@H](O)C4CC4)CC[C@@H]23)C[C@@H](O)C[C@@H]1O | – | 0.188 µM (active)
CC1CCCC(SCC(O)C(=O)O)CC(=O)c2c(O)cc(O)cc2CC(=O)O1 (stereo not given) | – | 2.24 µM (active)
COc1ccc(/C=C/C(=O)O[C@@H]2[C@@H](O[C@@H]3O[C@H](CO)[C@@H](O)[C@H](O)[C@H]3O)[C@@H](O)[C@H](O[C@H]3C4C=CO[C@@H](O[C@@H]5O[C@H](CO)[C@@H](O)[C@H](O)[C@H]5O)C4[C@@]4(CO)O[C@@H]34)O[C@H]2C)cc1 (stereo not given in full) | 104% [at 9.25 µM] (inactive) | –
O=C(NCc1ccccc1)[C@H](Cc1ccccc1)NC(=O)[C@H]1O[C@@H]1C(=O)NCCc1ccc(O)cc1 | – | 13.2 µM (active)
N=C1N=C(N)c2cc3ccccc3cc21 | – | 38.6 µM (active)
CN[C@@H]1[C@H](O[C@H]2[C@H](O[C@@H]3[C@@H](O)[C@H](O)[C@@H](N=C(N)N)[C@H](O)[C@H]3N=C(N)N)O[C@@H](C)[C@]2(O)CO)O[C@@H](CO)[C@H](O)[C@H]1O | 93.4% (inactive) | –
CC(C)CNC(=O)/C=C/CCCCc1ccc2c(c1)OCO2 | 100% (inactive) | –
CO[C@H]1/C=C\O[C@@]2(C)Oc3c(C)c(O)c4c(O)c(c(/C=N\N5CCN(C6CCCC6)CC5)c(O)c4c3C2=O)NC(=O)/C(C)=C\C=C/[C@H](C)[C@H](O)[C@@H](C)[C@@H](O)[C@@H](C)[C@H](OC(C)=O)[C@@H]1C | – | 10 µM (active)
Cc1ccnc(NC(=O)C(C)c2cccc(C(=O)c3ccccc3)c2)c1 (stereo not given) | – | 23.1 µM (active)
Cn1c(=O)cc(N2CCCC(N)C2)n(Cc2ccccc2C#N)c1=O (stereo not given) | 69.7% (inactive) | –
CS(=O)(=O)Nc1ccc2oc3c(OC(F)F)ccc(C(=O)Nc4c(Cl)cncc4Cl)c3c2c1 | – | 23.1 µM (active)

SMILES | viability, % of control | Potency
O=C1c2ccc(Nc3ccc(F)cc3F)cc2CCc2ccc(OCC(O)CO)cc21 (stereo not given) | – | 9.2 µM (active)
CC(=O)O[C@@H]1C=C2[C@H](CC[C@@]3(C)[C@@]2(O)CC[C@H]2Cc4c([nH]c5ccccc45)[C@@]23C)O[C@@H]1C(C)(C)O | – | 8.93 µM (active)
C[C@@H]1CCCN1CCc1cc2cc(-c3ccc(C#N)cc3)ccc2o1 | – | 20.6 µM (active)
O=C1NC(=O)/C(=C\c2ccc3c(c2)OC(F)(F)O3)S1 | – | 14.6 µM (active)
C[C@@H]1C[C@@H](O)[C@@]23CO[C@]2(CO)CCC[C@@H]3[C@@]12C[C@@H](c1ccoc1)OC2=O | 88.1% (inactive) | –
COC(=O)C1=COC(O[C@@H]2O[C@H](CO[C@@H]3O[C@H](COC(=O)/C=C\c4ccc(O)cc4)[C@@H](O)[C@H](O)[C@H]3O)[C@@H](O)[C@H](O)[C@H]2O)C2C(CO)=CCC12 (stereo not given in full) | 5.17% [at 17.3 µM] (inactive) | –
C[C@@H](Oc1cc(-n2cnc3ccc(OC4CCN(C)CC4)cc32)sc1C(N)=O)c1ccccc1Cl | – | 0.013 µM (active)
Cc1c(NC(=O)c2cc(C(N)=O)nc3cc(F)ccc23)c(C(F)(F)F)nn1Cc1ccc(C#N)cc1 | 72.7% [at 17.3 µM] (inactive) | –
CC1OC(O[C@H]2[C@@H](O)C[C@@]3(C)C([C@H](O)C[C@]4(C)C3CC=C3C5CC(C)(C)CC[C@]5(C(=O)OC5OC(CO)C(O)C(O)C5OC5OCC(OC6OCC(OC7OCC(O)C(O)C7O)C(O)C6O)C(OC6OCC(O)(CO)C6O)C5O)CC[C@]34C)[C@]2(C)CO)C(O)C(O)C1O (stereo not given in full) | 97% [at 9.25 µM] (inactive) | –
CCN1CCN(C(=O)N[C@@H](C(=O)N[C@@H]2C(=O)N3[C@@H]2SC(C)(C)[C@@H]3C(=O)O)c2ccccc2)C(=O)C1=O | 107% (inactive) | –
c1cc(CN2CCCCC2)cc(OCCCNc2nc3ccccc3s2)c1 | – | 21.1 µM (active)
CC(C)C[C@@H](N)C(=O)N[C@H]1C(=O)N[C@@H](CC(N)=O)C(=O)N[C@H]2C(=O)N[C@H]3C(=O)N[C@H](C(=O)N[C@H](C(=O)O)c4cc(O)cc(O)c4-c4cc3ccc4O)[C@H](O)c3ccc(c(Cl)c3)Oc3cc2cc(c3O[C@@H]2O[C@H](CO)[C@@H](O)[C@H](O)[C@H]2O[C@H]2C[C@](C)(N)[C@H](O)[C@H](C)O2)Oc2ccc(cc2Cl)[C@H]1O | 87.8% [at 17.3 µM] (inactive) | –
Cc1[nH]c(/C=C2\C(=O)Nc3cc(-c4ccccc4)ccc32)c(C)c1CCC(=O)O | – | 10.3 µM (active)
CN(C(=O)CNC(=O)/C=C/c1cccc(Cl)c1)C1CCS(=O)(=O)CC1 | – | 0.468 µM (active)
Clc1ccc(Cn2c(Cc3ccccc3)nc3ccccc32)cc1 | – | 16.4 µM (active)
Cn1c(CO)c(-c2ccccc2)c2cc([N+](=O)[O-])ccc21 | – | 23.1 µM (active)
CCNC1(C(N)=O)CN(c2nc(C)nc3c(-c4ccc(Cl)cc4)c(-c4ccccc4Cl)nn23)C1 | – | 16.4 µM (active)
C=C1CCC2C(C)(C(=O)O)CCCC2(C)C1CCC(C)CC(=O)O (stereo not given) | – | 4.53 µM (active)
CCNC(=O)N1CCN(CCCC(c2ccc(F)cc2)c2ccc(F)cc2)CC1 | – | 18.8 µM (active)
CC[C@H]1OC(=O)[C@](C)(F)C(=O)[C@H](C)[C@@H](O[C@@H]2O[C@H](C)C[C@H](N(C)C)[C@H]2O)[C@](C)(OC)C[C@@H](C)C(=O)[C@@H](C)[C@H]2N(CCCCn3cc(-c4cccc(N)c4)nn3)C(=O)O[C@]12C | – | 10.3 µM (active)
